Results from PubChem BioAssay AID485317 (Broad Institute, 2010).
Among all 290,000 compounds or so, about 11,000 (3.8%) were called active. This excerpt belongs to a sample that is enriched for actives. Values without a mark were called inactive.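 Rule for the calls: active = mean replicate inhibition above about 79%, with every replicate also reaching it (limit read from the data); inconclusive = only one of the two criteria met; inactive = mean below limit and not every replicate reaching it.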

Target: FAD-linked sulfhydryl oxidase ALR (Homo sapiens) (UniProt P55789)
Assay: inhibitors of human ALR sulfhydryl oxidase, primary screen, biochemical, H2O2 detection, HRP-luminol luminescence, single point (AID 485317)
Conditions: purified ALR, DTT oxidation, active compounds read high, concentration not given here

Sequence of FAD-linked sulfhydryl oxidase ALR (Homo sapiens) (P55789 whole entry, looked up): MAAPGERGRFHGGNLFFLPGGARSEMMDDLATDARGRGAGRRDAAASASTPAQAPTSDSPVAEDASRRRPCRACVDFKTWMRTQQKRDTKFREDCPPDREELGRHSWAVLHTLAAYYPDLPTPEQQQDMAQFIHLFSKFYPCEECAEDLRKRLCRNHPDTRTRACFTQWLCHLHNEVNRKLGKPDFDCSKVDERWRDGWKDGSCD

SMILES	inhibition
O=C(NCc1ccco1)c1ccc([N+](=O)[O-])cc1Cl	-19%
COC(=O)c1nc(NC(=O)c2ccccc2)n[nH]1	97.4% (active)
CN(C)c1ccc(-n2cccc2/C=N/n2cnnc2)cc1	98.6% (active)
COc1ccccc1NC(=O)CC(NCCN(C)C)C(=O)O (stereo not given)	-8.47%
COc1ccc(-c2n[nH]c(C)c2-c2ccccc2OC)c(O)c1	94.9% (active)
CC(C)Nc1nnc(SCC(=O)/C=C2\N(C)c3ccccc3C2(C)C)s1	-3.17%
C#CCN(N(C)c1ncc(C(F)(F)F)cc1Cl)S(=O)(=O)c1ccc2ccccc2c1	89.2% (active)
Cn1nc(-c2ccc(Cl)cc2)c2cc(C(=O)NCc3ccco3)sc21	86.8% (active)
Cc1ccc(NC(=O)COc2coc(CN3CCc4ccccc4C3)cc2=O)cc1Cl	-8.1%
CC(=O)c1c(C)[nH]c(C(=O)N2CCN(S(=O)(=O)c3ccc(F)c(F)c3)CC2)c1C	-0.525%
Cc1nnc(SCc2cccc(Cl)c2)n(N)c1=O	-0.251%
Cc1ccc(S(=O)(=O)NC[C@H]2O[C@@H](n3cnc4c(N)ncnc43)[C@H](O)[C@@H]2O)s1	1.77%
O=C1CC[C@H](O)CCN1[C@H](CSc1ccc(Br)cc1)Cc1ccccc1	11.4%
Cc1cc(C)cc(NC(=O)C2CCCN2S(=O)(=O)c2cccc3cccnc23)c1 (stereo not given)	-0.666%
Cn1c(SCC(=O)Nc2cccc(O)c2)nnc1-c1ccc(S(=O)(=O)N2CCOCC2)cc1	16.7%
O=C(CN1CCN(c2ccc(Cl)cc2)CC1)N1CCCC1	97.8% (active)
O=C(c1cn(-c2ccccc2)nc1-c1cccnc1)N1CCN(S(=O)(=O)c2ccccc2F)CC1	-0.713%
Cc1ccc(-c2cc(C(=O)N/N=C/C=C/c3ccco3)c3ccccc3n2)cc1C	-5.26%
COc1cc(CC(=O)Nc2nc(-c3ccc(F)c(F)c3)cs2)cc(OC)c1OC	0.225%
O=C(COC(=O)c1ccc2c(c1)OCCO2)NCc1ccccc1Cl	1.29%
O=C(Nc1cc(S(=O)(=O)N2CCCCC2)ccc1Cl)C1COc2ccccc2O1 (stereo not given)	0.363%
Cc1ccn(CCC(=O)N2c3ccccc3CC2C)n1 (stereo not given)	-7.69%
COc1ccc(OC)c(S(=O)(=O)Nc2c(C)nn(C)c2C)c1	-0.73%

SMILES	inhibition
CC1=C(C(=O)NC2CC(C)(C)Cc3c2cnn3-c2ccc(C)cc2)OCCO1 (stereo not given)	-16.8%
Cc1ccc(N2C(=O)C(Cc3ccccc3)NC2=S)cc1 (stereo not given)	25.5%
O=S(=O)(c1ccccc1)N(CC(O)CN1CCCCC1)c1ccccc1 (stereo not given)	-3.01%
CCOC(=O)Cc1csc(NC(=O)CSc2nc(C)cc(=O)[nH]2)n1	98.7% (active)
Cc1cc(C)c(NC(=O)CSc2nc3ccncc3[nH]2)c(C)c1	0.095%
Cc1nnc(SCC2=C(C(=O)O)N3C(=O)C(NC(=O)Cn4nc(C)c(Cl)c4C)C3SC2)s1 (stereo not given)	-10.4%
Cc1ccsc1-c1nc(CSCC(=O)NCCN2CCCC2)c(C)o1	97.8% (active)
Cc1ccc(C(=O)NCC(=O)NC2CC2)cc1	0.292%
COc1cc2c(-c3ccc4c(c3)OCO4)c(-c3ccsc3)oc(=O)c2cc1OC	0.568%
CSc1ccccc1NC(=O)C(C)N1C(=O)c2ccccc2S1(=O)=O (stereo not given)	-4.05%
N#Cc1nc(-c2cccc3ccccc23)oc1N	0.469%
O=C(Nc1cccc(NC(=O)N2CCN(c3ccccc3)CC2)c1)N1CCN(c2ccccc2)CC1	-1.81%
CC1(C)O[C@@H]2CC3C4C[C@H](F)C5=CC(=O)C=CC5(C)C4C(O)CC3(C)[C@]2(C(=O)CO)O1 (stereo not given in full)	-6.73%
CCOC(=O)c1c(C)[nH]c(C(=O)OCC(=O)N2CCCC2=O)c1C	1.73%
Cc1ccc2nc(-c3ccccc3)cc(C(=O)O)c2c1	89.7% (active)
COc1ccc(C(=O)NCc2ccc(C)cc2)cc1S(=O)(=O)N1CCCC1	-2.12%
Cc1sc2nc(CSCC(=O)Nc3c(Cl)cccc3Cl)[nH]c(=O)c2c1C	36.7%
COc1ccc(CNC(=O)COC(=O)c2sccc2C)cc1OC	2.29%
COc1cccc2sc(NNC(=O)c3nc4ccccc4s3)nc12	93.7% (active)
Clc1ccccc1CSc1nnc(-c2ccco2)c(-c2ccco2)n1	100% (active)
Cc1ccc(S(=O)(=O)NC2CCCCCC2)cc1	-3.36%
COc1ccccc1C(=O)NCC(=O)NCCSc1ccc(Br)cc1	-5.14%
O=C(NC1CCCCC1)c1ccc(CNc2c(N3CCOCC3)c(=O)c2=O)cc1	96.3% (active)

SMILES	inhibition
COc1ccccc1NS(=O)(=O)c1ccc(C)c(C(=O)NNC(=O)c2csc(N3CCOCC3)n2)c1	-6.78%
CC(=O)c1ccc(NC(=O)c2sc3nc4n(c(=O)c3c2C)CCCCC4)cc1	-6.68%
NS(=O)(=O)c1ccc(CNC(=O)c2cccc(S(=O)(=O)N3CCc4ccccc43)c2)cc1	-5.92%
NS(=O)(=O)c1ccc(NC(=O)COC(=O)CCc2c[nH]c3ccccc23)cc1	23.6%
C=CCC(NCCCO)c1cccc(OC)c1OC (stereo not given)	99.7% (active)
O=C(NN1CCOCC1)c1cccc(F)c1	-5.96%
NC(=O)C1CCN(C(=O)c2ccc3c(=O)n(Cc4cccc(Br)c4)c(=S)[nH]c3c2)CC1	1.47%
CN1c2ccc(C=O)c3c(C=O)ccc(c23)N(C)C1(C)C	99.2% (active)
Cc1ccc(Nc2c3c(nc4ccccc24)CCC3)cc1	98.4% (active)
CCNC(=O)c1cccc(NC(=O)C2CC(=O)N(CCc3ccccc3)C2)c1 (stereo not given)	-0.0795%
COc1cccc(CNC(C)C(=O)Nc2ccc(S(=O)(=O)N3CCCC3)cc2)c1 (stereo not given)	-0.631%
Cc1c(C(=O)Nc2cccc(S(=O)(=O)N3CCOCC3)c2)oc2ccccc12	-6.82%
O=C(CSc1ncn[nH]1)N/N=C/c1ccc(F)cc1	-0.231%
COc1ccc(-c2cc(C(=O)N(C)CC(=O)Nc3ccccc3Cl)c3ccccc3n2)cc1OC	-3.41%
COc1ccc(Cl)cc1NC(=O)CN(C)C(=O)c1ccc2n[nH]nc2c1	2.11%
O=C(NCc1cccc(Cl)c1)C1CCC(=O)N(C2CC2)C1 (stereo not given)	-4.45%
O=C(C1CCN(Cc2ccc(Cl)cc2)CC1)N1CCN(Cc2ccc3c(c2)OCO3)CC1	-2.64%
COCCn1c(SCC(=O)Nc2ccccc2F)nc2c(c1=O)SCC2	23.5%
Cc1ccc2nc(-c3ccncc3)cc(C(=O)Nc3ccncc3)c2c1	-3.42%
Cc1ccc(NC(=O)C(C)OC(=O)Cc2c[nH]c3ccccc23)cc1S(=O)(=O)N1CCOCC1 (stereo not given)	-3.03%
CCOC(=O)Cc1csc(NC(=O)C(C)(C)C)n1	-0.763%
COc1ccc(F)cc1C(=O)COC(=O)c1n[nH]c(=O)c2ccccc12	-1.76%
COC(=O)c1ccc(-c2c(-c3ccccc3)ncc3cc(OC)c(OC)cc23)cc1	1.43%

SMILES	inhibition
CC(C)c1c(C(=O)N/N=C/c2ccc(-c3ccccc3)cc2)nnn1-c1nonc1N	-10.7%
COc1ccc(-c2nc3cnccn3c2NC2CCCCC2)cc1-c1cccc(Cl)c1	3.7%
Cc1ccc(N2CC(C(=O)Nc3cc(Cl)ccc3-n3cncn3)CC2=O)cc1 (stereo not given)	-10%
Cc1ccc(N2C(=O)CC(Sc3ncn[nH]3)C2=O)cc1 (stereo not given)	45.4%
Cc1cc(C(=O)O)ccc1[N+](=O)[O-]	-8.6%
O=C(Nc1ccccc1N1CCCCC1)c1ccc2nccnc2c1	-6.64%
CCCCn1c(N)c(N(CCOC)C(=O)CSCC(=O)Nc2cccc(C)c2)c(=O)[nH]c1=O	6.91%
CCCc1cc(=O)[nH]c(SCC(=O)c2c(N)n(CC(C)C)c(=O)n(C)c2=O)n1	-1.46%
COc1ccc(S(=O)(=O)N(C)C[C@H]2Oc3c(NC(=O)Nc4ccc5c(c4)OCO5)cccc3C(=O)N([C@H](C)CO)C[C@@H]2C)cc1	-7.29%
CC(C)CN(C(=O)CSc1nncn1C)C1CCS(=O)(=O)C1 (stereo not given)	0.148%
COc1ccccc1C(c1nnnn1CC1CCCO1)N1CCN(c2ccccc2)CC1 (stereo not given)	90.9% (active)
Cc1c(C(=O)NC(=S)NCc2cccnc2)oc2ccccc12	93.3% (active)
COc1ccc(NC(=O)CSCc2ccc([N+](=O)[O-])cc2)cc1OC	-0.226%
C[C@H](CO)N1C[C@H](C)[C@@H](CN(C)S(=O)(=O)c2ccc(F)cc2)Oc2ccc(NC(=O)CCC(F)(F)F)cc2C1=O	-3.84%
COc1ccc(NCc2nnc(SCc3ccccc3)n2-c2ccc(OC)cc2)cc1	91.9% (active)
CN(C(=O)Cn1nnc(-c2ccc(F)cc2)n1)C1CCS(=O)(=O)C1 (stereo not given)	-4.28%
COc1ccccc1S(=O)(=O)NCc1ccc(C(=O)N(C)Cc2ccc(F)cc2)cc1	-4.34%
COc1ccc(N2CCN(S(=O)(=O)c3cc4c5c(c3)C(C)C(=O)N5CCC4)CC2)cc1 (stereo not given)	22.9%
CCC(=O)c1ccc(OCC(=O)Nc2ccc(N3CCCCC3)cc2)cc1	-9.1%
Oc1c(C(c2ccco2)N2CCC3(CC2)OCCO3)sc2ncnn12 (stereo not given)	-33.4%
NS(=O)(=O)c1cccc(NC(=O)COC(=O)c2cc([N+](=O)[O-])ccc2N2CCCC2)c1	-0.799%
